MITF primary: human MITF inhibition, primary screen; O75030; AlphaScreen MITF homodimerization, bead proximity signal; inhibition, % at 2.6 µM; 0.91% of 650,000 active; AID 1259374; in the data active = inhibition above about 50%
Target sequence (O75030 whole entry, looked up): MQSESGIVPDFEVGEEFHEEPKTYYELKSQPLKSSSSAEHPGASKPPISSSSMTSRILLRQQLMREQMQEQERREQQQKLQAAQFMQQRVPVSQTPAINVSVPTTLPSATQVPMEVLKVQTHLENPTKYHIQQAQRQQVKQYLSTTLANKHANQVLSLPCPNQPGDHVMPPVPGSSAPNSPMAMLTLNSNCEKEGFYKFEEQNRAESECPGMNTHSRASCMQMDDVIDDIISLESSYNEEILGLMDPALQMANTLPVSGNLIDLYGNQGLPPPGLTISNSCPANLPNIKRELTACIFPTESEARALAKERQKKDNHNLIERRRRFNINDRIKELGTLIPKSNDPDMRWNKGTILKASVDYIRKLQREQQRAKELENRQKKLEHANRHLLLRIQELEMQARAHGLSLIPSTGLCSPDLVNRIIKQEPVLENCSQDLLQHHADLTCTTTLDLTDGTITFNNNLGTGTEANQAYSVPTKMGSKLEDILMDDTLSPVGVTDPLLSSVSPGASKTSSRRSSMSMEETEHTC
FBW7 act: activators of human E3 ligase FBW7. AlphaScreen FBW7–phospho-cyclin E peptide binding, activator screen. 0.13% of 650,000 active. normalized activity (activation), % at 26.1 µM; in the data active = normalized activity above about 1.9%;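 note: purified mutant Fbw7 with reduced substrate affinity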
TEAD-YAP block: TEAD-YAP interaction inhibition; HEK-TIYL cells, TEAD-Gal4/YAP UAS-luciferase luminescence; AID 1259422; inhibition, % at 9.12 µM; 1.4% of 640,000 active; in the data active = inhibition above about 32%
GPR151 ag: human GPR151 activation | 1% of 650,000 active | AID 1508602 | PathHunter beta-arrestin GPR151 cells, luminescence | activation, % at 11.2 µM; in the data active = activation above about 4.9%
Hits are given with their value; i = inactive. In the library only some 3.4% were active in any assay of this set; here they are far more common.

SMILES	MITF primary	FBW7 act	TEAD-YAP block	GPR151 ag
CCOC(=O)C1=C(C)N(c2ccc(Br)cc2)C(=O)/C1=C\c1ccc(C(=O)O)cc1	i	i	i	i
O=C(Nc1ccc(Br)cc1)c1nn2c(C(F)(F)F)cc(-c3ccccc3)nc2c1Cl	i	i	i	i
Cc1ccc(-n2ncc3c(N(C)C4CCCCC4)ncnc32)c(C)c1	i	i	i	i
O=C(O)C1C2CC=CC2c2cc(Br)cc3c2N1CC1CC=CC31 (stereo not drawn)	i	5.5	i	i
CCN1/C(=C/c2cccc[n+]2C)C=Cc2ccc(C)cc21	i	i	75	i
NC(=O)c1ccsc1NC(=O)/C=C/c1cccs1	i	i	64.1	i
OC1CCC(Nc2nc(NCc3ccccc3)c3ncn(-c4ccsc4)c3n2)CC1 (stereo not drawn)	i	i	i	i
CCCCC(=O)NC(c1ccccc1Cl)c1ccc2cccnc2c1O (stereo not drawn)	i	i	87	i
CCN(CC)C(=O)/C(=C/c1cccc(Br)c1)NC(=O)c1ccco1	i	i	i	i
Clc1cccc(OCCn2cncn2)c1Cl	i	i	i	i
Cn1cc(-c2nc(Nc3ccc(-n4cnc(N5CCOCC5)n4)cc3)ncc2F)cn1	i	i	i	i
CCOc1ccc(OCC(O)CNC2CCN(Cc3ccccc3)CC2)cc1 (stereo not drawn)	i	i	i	i
Cc1ccc(C)n1-c1ccc(C(=O)O)c(Cl)c1	81	i	i	i
CCc1ccccc1NC(=O)CN(C)C(=O)CCl	i	i	79	i
Cc1cc(NC(=O)CSc2nc3ccccc3c(=O)n2CCCC(=O)N2CCCC2)n[nH]1	i	i	54	i
Cc1ccc(N/C(N)=N/c2nc(C)cc(N3CCCC3)n2)c(C)c1	i	i	34.0	i
Cc1ccc(CN2CCN(S(=O)(=O)c3ccc(C)cc3)CC2)cc1	i	i	i	i
O=C(N/N=C/c1ccc([N+](=O)[O-])cc1)c1cccs1	i	i	i	i
Cc1nc(-c2ccccc2)sc1C(=O)Nc1cccc(-c2cn3ccsc3n2)c1	i	i	i	i
CC(NC(=O)c1cnccn1)c1nc(-c2ccncc2)n[nH]1 (stereo not drawn)	i	i	i	i
O=C(CSc1nc2ccsc2c(=O)n1-c1ccccc1)Nc1ccccc1Cl	i	i	i	i
CCOC(=O)C1(CC2CCCCO2)CCN(Cc2cnc(SC)nc2)CC1 (stereo not drawn)	i	i	i	i
COc1cc(Nc2nc3ccc(C(=O)NCc4cccnc4)cc3s2)cc(OC)c1OC	i	i	42	i
CN(C)S(=O)(=O)c1ccc(-c2cn3ccccc3n2)cc1	i	i	i	i
N=C1c2ccccc2CN1c1ncc(C(F)(F)F)cc1Cl	i	i	i	i
SMILES	MITF primary	FBW7 act	TEAD-YAP block	GPR151 ag
Cn1ccsc1=NC(=O)C1COc2ccccc2O1 (stereo not drawn)	i	i	i	i
O=c1[nH]c2nonc2nc1Nc1ccccc1F	i	i	72.7	i
Cc1c(C(=O)OC(C)C)[nH]c2c1C(=O)CC(c1ccccc1)C2 (stereo not drawn)	i	i	51	i
CCOC(=O)c1nn(-c2ccc3c(c2)OCCO3)cc1O	i	i	43	i
Cc1cc(C)c2nc(SCC(=O)N3CC(=O)Nc4ccccc43)c(C#N)cc2c1	i	i	54	i
CCOc1ccc(CCNC(=O)c2cc([N+](=O)[O-])ccc2Cl)cc1OCC	i	i	39	i
O=c1cc2oc3cc(O)c(O)cc3c(-c3cccnc3)c-2cc1O	100	i	i	i
CCOC(=O)c1c(NC(=O)CSc2nnc(CNC(=O)c3cccc(F)c3)n2-c2ccc(OCC)cc2)sc2c1CCC2	i	i	i	i
N#Cc1ccc(NC(=O)c2cc(-c3ccc(O)cc3)on2)cc1	i	2.3	i	i
COc1ccccc1/C=N/NC(=O)c1[nH]c(C)c(C(=O)N/N=C/c2ccccc2OC)c1C	i	i	i	i
CCN(CC)CCNC1=C(Cl)C(=O)c2ccccc2C1=O	i	i	46	i
